# Fewer than 10 of roughly 44,000 compounds were called active. Only a sample is shown. Unmarked numbers belong to inactive results. Calls follow the shape of the dose curve; as a rule, active = well fitted inhibition curve with a large enough effect; inconclusive = small, poorly fitted or top-dose-only effect; inactive = flat fitted curve, though single readings scatter.
# Biological target: Tumor susceptibility gene 101 protein (Homo sapiens) (UniProt Q99816)
# Assay: qHTS Validation Assay for Inhibitors of HIV-1 Budding by Blocking the Interaction of PTAP/TSG101: Sytravon Library Screen; as to activity change, negative = inhibition: 0% is about no effect
# Conditions: Fluorescence polarization, FITC-PTAP peptide/Tsg101, 20 min; series mostly up to 115 µM; activity change, negative = inhibition: at the top concentration
# Source text: Stages of the HIV-1 replication cycle, specifically virus assembly and release, provide underexploited targets for the development of novel antiviral inhibitors. The late stages of HIV-1 replication are mediated by the Gag precursor protein, Pr55Gag. Expression of Pr55Gag is both necessary and sufficient for the production of virus-like particles from Gag-expressing cells. The Gag protein hijacks key host proteins involved in endocytic machinery of the host cell to promote endosomal processing and viral budding. The budding process requires a direct interaction between a […] (PTAP) motif in the p6 domain of Gag and the cellular endosomal sorting protein known as Tsg101. In this way, the Gag PTAP motif promotes the host cells to recruit viral particles to the plasma membrane where the new viral particles are released, effectively turning the host cells into viral factories. A fluorescence polarization assay has been developed to quantitatively measure the PTAP-Tsg101 interaction which can be used to screen for inhibitors of this interaction. This assay was run against the NCGC Sytravon Library collection. NIH Molecular Libraries Probe Production Network [MLPCN] NIH Chemical Genomics Center [NCGC] Grant: R03 MH087464-01A1 PI Name: Dr. Eric Freed, NCI
# Two uL of the Tsg101 binding domain in buffer (10 mM HEPES pH 7.5; 0.15 M NaCl, 0.01% Tween 20; 3 mM EDTA;0.1 mM TCEP) was dispensed into Greiner black MB 1536-well plates (final concentration 10 uM). Then, 23 nL of compounds or DMSO were delivered to each well using a pin tool. Finally, 2 uL of a FITC-labeled peptide containing the PTAP motif (1) in the same buffer was dispensed (50 nM final concentration) and the binding was allowed to proceed for 20 min. at r.t. Fluorescent polarization was determined using FITC excitation and polarized emission filters on a Perkin Elmer Envision. Assay cut-off (positive/negative criteria): Actives defined by CRC class, <25 µM; Efficacy <60% inhibition. The total fluorescent intensity from S and P channels will be used to flag fluorescent compounds.
# Potency is read from the fitted curve at half-maximal effect.
# Tumor susceptibility gene 101 protein (Homo sapiens), sequence (Q99816 whole entry, looked up): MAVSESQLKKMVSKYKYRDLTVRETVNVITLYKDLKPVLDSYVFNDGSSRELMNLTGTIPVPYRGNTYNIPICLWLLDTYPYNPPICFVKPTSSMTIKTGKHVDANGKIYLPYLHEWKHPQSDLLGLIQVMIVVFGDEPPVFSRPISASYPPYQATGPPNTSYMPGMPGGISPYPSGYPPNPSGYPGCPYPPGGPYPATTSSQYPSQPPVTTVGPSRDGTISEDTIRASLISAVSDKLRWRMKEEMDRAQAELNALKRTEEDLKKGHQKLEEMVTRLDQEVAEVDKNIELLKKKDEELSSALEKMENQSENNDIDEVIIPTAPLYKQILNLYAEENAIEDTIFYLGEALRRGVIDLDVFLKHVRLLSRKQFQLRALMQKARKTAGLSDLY
SMILES,"activity change, negative = inhibition",Potency
CC(C)Cn1c(=O)c2ccccc2n2c(-c3cccc(Cl)c3)nnc12,2.06%,
COc1ccccc1C(=O)Nc1c(C(=O)N(C)Cc2ccccc2)sc2nc(C)c(Cl)c(C)c12,-1.59%,
CCCCOc1ccc(CN2C(=O)C(=O)c3cc(Br)cc(C)c32)cc1OC,3.1%,
COc1ccc(OC)c(NC(=O)CSC2=Nc3ccccc3C3=NC(CC(=O)NCc4ccc(F)cc4)C(=O)N23)c1 (centres undefined),1.59%,
COc1ccc(NC(=O)Cn2cc(C(=O)c3ccncc3)c(=O)c3cc(C)ccc32)cc1Cl,-2.08%,
COc1cc(C(=O)N2CCN(c3ccc(Nc4ccc(C)cc4)nn3)CC2)cc(OC)c1OC,-0.737%,
Cc1cc(C)c2sc(NC(=O)c3ccc(S(=O)(=O)N4CCCC4)cc3)nc2c1,4.94%,
Cc1ccc(NC(=O)CSc2nnc3[nH]c(=O)cc(C)n23)cc1Cl,-1.4%,
COc1ccccc1Nc1nc(N)nc(N)c1S(=O)(=O)c1ccccc1,2.79%,
CCOc1ccccc1C(=O)Nc1ccc2c(c1)N(C)C(=O)c1ccccc1S2,-5.55%,
N#Cc1nc(/C=C/c2ccc(F)cc2)oc1NC1CCCCC1,0.943%,
Cc1ccc(C2c3[nH]c4ccccc4c3CCN2C(=O)c2cccc(C)c2)cc1 (centres undefined),0.206%,
CCc1ccc(CNC(=O)c2ccc(CS(=O)c3ccc(Br)cc3)o2)cc1 (centres undefined),-1.78%,
COc1ccc(CNC(=O)c2cc3c(=O)[nH]c4ccccc4c3s2)cc1,-0.283%,
O=C(NCCC1=CCCCC1)c1ccc2c(c1)N(Cc1ccccc1F)C(=O)c1ccccc1S2(=O)=O,-0.0457%,
CN1CCN(c2oc(-c3ccc(COc4ccc(Cl)cc4)o3)nc2C#N)CC1,-1.61%,
O=C(CN1C(=O)COc2ccc(S(=O)(=O)N3CCCCCC3)cc21)N1CCN(c2cccc(C(F)(F)F)c2)CC1,-1.98%,
CCOC(=O)c1c(NC(=O)c2ccc(S(=O)(=O)N(CC)CC)cc2)sc2c1CCCCC2,-4.85%,
CCOc1cccc(C(=O)Nc2nnc(S(=O)(=O)N(C)c3ccc(C)cc3)s2)c1,4.37%,
CC(C)c1ccc(OCC(=O)N(Cc2ccc(N(C)C)cc2)C2CCS(=O)(=O)C2)cc1 (centres undefined),-7.04%,
O=C(CCS(=O)(=O)c1cc(Br)cc2c1N(C(=O)C1CC1)CC2)Nc1ccc(C(F)(F)F)cc1,0.0494%,
Cc1ccc(OCCSc2nc(-c3cccs3)nc3cc(=O)[nH]n23)cc1Cl,0.193%,
CCN1CCN(C(c2ccc(C)cc2)c2c(O)cc(C)n(Cc3ccco3)c2=O)CC1 (centres undefined),-3.55%,
CCc1cccc(C)c1NS(=O)(=O)c1ccc(-c2cc(C)no2)s1,0.67%,

SMILES,"activity change, negative = inhibition",Potency
COc1cccc(C(=O)c2sc3nc(-c4ccccc4)cc(C(F)(F)F)c3c2N)c1,,28.2 µM (active)
CC1CCc2noc(NC(=O)c3ccc([N+](=O)[O-])cc3)c2C1 (centres undefined),12.5%,
CCN1CCN(CCCNC(=O)c2ccc3c(c2)sc2nc(-c4ccc(OC)cc4)cn23)CC1,-0.122%,
O=C(C1CCC(Cn2c(=O)c3sccc3n(Cc3ccccc3F)c2=O)CC1)N1CCCCC1 (centres undefined),-6.37%,
COc1ccc2c(c1)Cc1sc(NC(=O)c3ccccc3Br)nc1-2,-15.5%,
COc1ccc(N2C(=O)CS(=O)(=O)C23C(=O)N(Cc2ccc(C)cc2)c2ccccc23)cc1Cl (centres undefined),2.62%,
CCOC(=O)c1ccc(NC(=O)CCS(=O)(=O)c2ccc3c(c2)oc(=O)n3C)cc1,4.41%,
CCc1nn(CC(=O)Nc2cc(C)cc(C)c2)c(=O)c2cc3sccc3n12,2.57%,
CCc1cc2c(-c3ccccc3)cc(=O)oc2c2c1OCN(Cc1ccc(C)cc1)C2,-3.39%,
CC(C)(C)c1ccc(C(=O)N2CCC(c3nc(-c4ccc(S(=O)(=O)N5CCCC5)cc4)no3)CC2)cc1,-4.06%,
Cc1cccc(NC(=O)c2cc3c(C)nn(-c4ccccc4)c3s2)c1,-2.19%,
COc1ccc(Cl)cc1NC(=O)CSc1nc(=O)[nH]c2c1CCCC2,-2.93%,
Cc1cc(Nc2cccc(C(F)(F)F)c2)nc2ccc(NC(=O)c3ccc(=O)[nH]c3)cc12,1.63%,
CCOC(=O)N1CCc2c(sc3c2c(=O)n(-c2ccc(CC)cc2)c(=O)n3C)C1,0.351%,
CCOc1ccc(C2C(=O)N(C3CCCCC3)CC(=O)N2CCC2=CCCCC2)cc1OC (centres undefined),-8.4%,
O=C(Nc1ccc2oc(-c3ccc(O)c(Br)c3)nc2c1)c1cc2ccccc2o1,-4.46%,
Cc1ccc(CCNC(=O)c2ccc3c(c2)N(Cc2cc(C)ccc2C)C(=O)c2ccccc2S3=O)cc1 (centres undefined),1.61%,
Cc1ccc(C)c(N2CCN(S(=O)(=O)c3ccc4c(c3)C(C(C)C)C(=O)N4)CC2)c1 (centres undefined),-7.65%,
CSc1nn(Cc2cccc(C)c2)c(N)c1S(=O)(=O)c1ccccc1,5.53%,
COc1cccc(C(=O)Nc2ccc(-c3cc(C(F)(F)F)nn3-c3ccccc3)cc2)c1,-5.37%,
Cc1cccc(N(C)C(=O)CS(=O)(=O)c2cccc3nsnc23)c1,-1.31%,
Cc1cc(C)c(NC(=O)CN2C(=O)c3cccnc3Oc3ccc(Cl)cc32)c(C)c1,0.363%,
Cc1ccccc1-c1nc2cc(NC(=O)c3cccc(OCCC(C)C)c3)ccc2o1,5.77%,
COc1ccc(-n2ccnc(NCCc3ccc(Cl)cc3)c2=O)cc1OC,-3.87%,

SMILES,"activity change, negative = inhibition",Potency
O=C(Nc1ccc2nc(SCC(=O)N3CCCc4ccccc43)sc2c1)c1ccc(F)cc1,7.03%,
CSc1cccc(NC(=O)CN2C(=O)CCc3cc(S(=O)(=O)N4CCCCC4)ccc32)c1,-4%,
COc1cccc(N2CCN(C(=O)CCCCCn3c(=O)[nH]c4ccccc4c3=O)CC2)c1,-2.04%,
CCOC(=O)c1ccc(NC(=O)C2CCN(S(=O)(=O)c3ccc4c(c3)CCCC(=O)N4)CC2)cc1,-0.0606%,
O=C(c1ccc2c(c1)N(Cc1ccccc1)C(=O)c1ccccc1S2(=O)=O)N1CCC(Cc2ccccc2)CC1,-1.43%,
Cc1ccc(NC(=O)CN2C(=O)CC(C)Sc3ccccc32)c(C)c1 (centres undefined),3.04%,
COc1cc(CNCCSc2nnnn2C)ccc1OCc1ccc(Cl)cc1Cl,-9.59%,
Cc1ccc2oc(=O)c3cnn(CC(=O)N4CCN(c5cccc(Cl)c5)CC4)c3c2c1,0.242%,
CCOCCCNC(=O)c1c(NC(=O)Cc2coc3c(C)c(C)ccc23)sc2c1CCC2,-5.83%,
Cc1cccc(CNS(=O)(=O)c2ccc(-c3cnc(C4CC4)o3)cc2)c1,-0.156%,
O=C(c1cc(-c2ccc(F)cc2)on1)N1CCN(c2ccc(F)cc2)CC1,-0.644%,
O=C(CSc1nc2ccccc2nc1Cc1ccccc1)N1CCCCC1,-0.453%,
CCn1c(C)c(C)c2cc(C(=O)NCCc3cc(OC)ccc3OC)ccc21,0.404%,
CCC(C(=O)Nc1cccc(Cl)c1C)n1nc(-c2ccc(C)cc2)ccc1=O (centres undefined),-0.32%,
COc1cccc(Cn2c(SCc3ccc(C(=O)N4CCC(C)CC4)cc3)nc3ccncc32)c1,-3.99%,
COc1ccccc1CNC(=O)c1ccc(NC(=O)N2CC(C)Sc3ccccc32)cc1 (centres undefined),-5.63%,
O=C(c1ccco1)n1nc(-c2ccc(Cl)cc2)nc1NCc1ccccc1,-4.62%,
CC(=O)Nc1ccc(NC(=O)C2CCCN(S(=O)(=O)c3ccc4c(c3)CCCC(=O)N4)C2)cc1 (centres undefined),-4.99%,
Cc1nnc(N2CCC(C(=O)Nc3ccc(F)cc3)CC2)c2nn(-c3ccc(Cl)cc3)c(C)c12,-0.22%,
CCCCN(C)CCCNC(=O)CN1N=C(c2ccc(OC)cc2)CCC1=O,1.5%,
Cc1ccc2c(c1)c1c(c(=O)n(-c3ccccc3)c(=O)n1CC(=O)c1ccc(Cl)cc1)n2C,0.738%,
CCOC(=O)C(Cc1ccccc1)NC(=O)CCc1c(C)nc2c(c(C)nn2-c2ccc(C)c(C)c2)c1C (centres undefined),-0.632%,
O=C(COc1ccccc1F)Nc1ccc(C(=O)OCc2cc(=O)n3nc(C4CC4)sc3n2)cc1,-2.26%,
Cn1c(=O)c2c(ncn2CC(=O)Nc2cccc(C(F)(F)F)c2)n(C)c1=O,-3.44%,

SMILES,"activity change, negative = inhibition",Potency
Cc1ccc(C(=O)Nc2ccc(C(=O)O)cc2)cc1S(=O)(=O)Nc1ccccc1,-1.08%,
COc1cccc(CNC(=O)c2ccc3c(Cl)c4c(nc3c2)CCCC4)c1,3.82%,
COc1ccc(-c2cn3c(C)c(C(=O)Nc4cc(C)cc(C)c4)sc3n2)cc1,2.11%,
Cc1cc(OC(C)C(=O)Nc2sc3c(c2C(N)=O)CCCC3)ccc1Cl (centres undefined),-0.431%,
CSc1ccc(CCNC(=O)c2ccc3c(c2)nc2n3CCOC2)cc1,1.68%,
O=C(OCc1cc(=O)n2nc(C3CC3)sc2n1)c1ccccc1Cl,0.428%,
COc1cccc2c1cc1c(=O)n(CC(=O)N3CCN(c4ccccc4)CC3)nc(C)n12,0.0884%,
CC1CCCN(Cc2c(O)ccc3c(=O)c(Oc4ccc(C(C)(C)C)cc4)c(C(F)(F)F)oc23)C1 (centres undefined),-0.105%,
CCCCNC(=O)C1CCCN(c2nnc(C)c3c(C)n(-c4ccc(Cl)cc4)nc23)C1 (centres undefined),-6.8%,
Cc1cccc(NC(=O)N2CCN(C)c3ncccc32)c1C,-11.3%,
CCCn1c(NCc2ccccc2F)nc2ccccc21,-0.519%,
COc1cccc(CNC(=O)CCc2nc(-c3ccc(C)cc3)no2)c1,0.0869%,
CCc1cc2c(cc3c(=O)n(CC(=O)N4CCN(c5cc(Cl)ccc5C)CC4)ncn32)s1,-5.09%,
COc1ccc(CNC(=O)CS(=O)Cc2nc(-c3cccc(C)c3)oc2C)cc1 (centres undefined),0.25%,
CCc1ccc(S(=O)(=O)Nc2cc3c(C(=O)OCc4ccccc4)c(C)oc3c3ccccc23)cc1,8.08%,
COc1ccccc1CNc1nccn(-c2ccc(F)cc2)c1=O,1.54%,
CCOc1ccc(NC(=O)Cn2c(=O)n(CCCC(=O)NCc3ccc4c(c3)OCO4)c(=O)c3ccccc32)cc1,-2.28%,
CCOc1ccc(NC(=O)c2cc(S(=O)(=O)N3CCCC3)c[nH]2)cc1,-8.6%,
COc1cc(CN(C(=O)c2ccccc2Br)c2ccccn2)cc(OC)c1OC,1.54%,
Cc1ccc(OCC(=O)OCc2cc(=O)n3nc(C4CC4)sc3n2)cc1,-7.51%,
O=C(O)c1ccc(Nc2nc(-c3ccccc3)c3cc(Br)ccc3n2)cc1,-17.5%,
Cc1ccc(S(=O)(=O)c2nc(-c3cccs3)oc2N2CCCCC2)cc1,-7.31%,

# Reference: PubChem BioAssay AID1347069 (National Center for Advancing Translational Sciences (NCATS), 2019)
